MEKK2 WT-MEK5 – raises or lowers MEK5 binding to wildtype human MEKK2 PB1 domain; Q9Y2U5; bead flow cytometry, Alexa488-MEK5 binding to MEKK2 WT; actives lie on both sides; binding response (% of control), % at 10 µM; actives 1.1% (n = 290,000); AID 1531; in the data active = binding response below about 67% or above about 130%
MEKK3 PB1 HTS – raises or lowers MEK5 binding to the human MEKK3 PB1 domain | actives 1.4% (n = 290,000) | binding response (% of control), % at 10 µM | bead-based flow cytometry, Alexa488-MEK5 binding to MEKK3; actives lie on both sides; 0 = blocked by unlabeled MEK5, 100 = vehicle | AID 1529 | Q99759;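 active = binding response more than 3 SD above or below the average of its plate-row segment, actives on both sides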;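 also: Alexa488 bead fluorescence after subtracting the streptavidin-only scavenger bead signal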
Target sequence (Q99759 whole entry, looked up, the tested form may be a part): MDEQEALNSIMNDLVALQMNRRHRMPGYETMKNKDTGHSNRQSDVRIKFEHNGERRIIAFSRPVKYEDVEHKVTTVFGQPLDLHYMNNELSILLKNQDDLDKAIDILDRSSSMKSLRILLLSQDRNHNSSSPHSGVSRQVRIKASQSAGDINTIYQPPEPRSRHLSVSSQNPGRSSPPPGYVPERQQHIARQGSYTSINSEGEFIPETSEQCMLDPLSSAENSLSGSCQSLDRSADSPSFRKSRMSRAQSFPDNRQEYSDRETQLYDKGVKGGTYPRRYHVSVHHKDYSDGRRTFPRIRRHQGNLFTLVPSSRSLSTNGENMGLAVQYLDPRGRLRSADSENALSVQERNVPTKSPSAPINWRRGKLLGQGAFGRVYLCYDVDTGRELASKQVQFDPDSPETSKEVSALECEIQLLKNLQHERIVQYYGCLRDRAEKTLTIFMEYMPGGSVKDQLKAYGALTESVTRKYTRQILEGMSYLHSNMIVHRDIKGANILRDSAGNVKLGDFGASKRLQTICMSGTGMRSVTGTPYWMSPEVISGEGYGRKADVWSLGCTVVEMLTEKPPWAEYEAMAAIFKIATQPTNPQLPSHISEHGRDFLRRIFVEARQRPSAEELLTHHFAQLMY
VLA-4 inh – inhibition in a human VLA-4 binding assay. VLA-4 expressing cells, ligand binding flow cytometry. inhibition, % (about 7 µM as worked out from the volumes in the protocol). actives 0.2% (n = 330,000); in the data active = inhibition above about 50%
MEKK2mut PB1 HTS – signal of MEK5 binding to mutant human MEKK2 PB1 domain. bead flow cytometry, Alexa488-MEK5 binding to MEKK2 mutant. percent response, % at 10 µM. actives 0.35% (n = 290,000); in the data active = percent response above about 24%, passing the limit was not always enough
MEKK2wt confirm – raises or lowers MEK5 binding to wildtype human MEKK2, retest; shares compounds with MEKK3 PB1 HTS; bead flow cytometry, Alexa488-MEK5 binding to MEKK2 WT; actives lie on both sides; binding response (% of control), % at 10 µM; actives 2.4% (n = 5,900); in the data active = binding response below about 16% or above about 210%; inactive = in between
MEKK2mut confirm – signal of MEK5 binding to mutant human MEKK2, retest. shares compounds with MEKK3 PB1 HTS. bead flow cytometry, Alexa488-MEK5 binding to MEKK2 mutant. percent response, % at 10 µM. actives 2% (n = 5,900); in the data active = percent response mostly above about 71%, no sharp cut-off; inactive = mostly below about 38%;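 also: higher means compound restores mutant binding toward wildtype level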
MEKK3 confirm – confirmation of inhibitors of MEK5 binding to human MEKK3; binding response (% of control), % at 10 µM; shares compounds with MEKK3 PB1 HTS; actives 1.8% (n = 5,900); bead flow cytometry, Alexa488-MEK5 binding to MEKK3; hits give low values; AID 1894;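 active = binding response below 72% of control, or above a set upper limit, though filed actives all read lower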;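 also: lower values mean stronger disruption of MEK5 binding to MEKK3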
Hits are given with their value; 0 = inactive; - = no result shown; ! = repeats disagree; [ ] = remark or other dose. An excerpt weighted towards active compounds, which were near 2.2% of everything screened.

SMILES	MEKK2 WT-MEK5	MEKK3 PB1 HTS	VLA-4 inh	MEKK2mut PB1 HTS	MEKK2wt confirm	MEKK2mut confirm	MEKK3 confirm
CCOC(=O)c1c(NC(=O)c2ccccc2N(C)S(=O)(=O)c2ccccc2)sc2c1CCCC2	0	0	0	0	-	-	-
CC(=O)Nc1ccc(-c2nc3c(C)cccc3[nH]2)cc1	3.0[inhibitor]	3.0[inhibitor]	0	0	0	0	0
O=C(Nc1ccc(N2CCCCCC2)cc1)c1cccc(S(=O)(=O)N2CCOCC2)c1	-	-	0	-	-	-	-
Cc1ccnc2nc(C(=O)OCC(=O)NCCc3ccc(Cl)cc3)nn12	0	135	0	0	0	0	62
Cc1[nH]c2ccccc2c1/C=N/NC(=O)CNC(=O)c1ccccc1	0	0	0	0	-	-	-
CN(CCc1cn[nH]c1)C(=O)C1CCC(=O)N(CC2CCCCC2)C1 (configuration not stated)	0	0	-	0	-	-	-
CC(C)(C)n1ncc2c(=O)n(Cc3ccc(Cl)cc3Cl)cnc21	2.0[inhibitor]	2.0[inhibitor]	0	0	0	0	0
CC(=O)c1ccc(N2CCN(C(=O)c3ccc(NC4=NC5CS(=O)(=O)CC5S4)cc3)CC2)cc1 (configuration not stated)	0	0	0	0	-	-	-
O=C(OCc1nc2ccccc2s1)c1ccc(Br)o1	0	144	0	0	0	0	0
COc1ccc(Cl)cc1C(=O)Nn1c(-c2cccs2)nc2ccccc2c1=O	0	0	0	0	-	-	-
COc1cc(/C=N/NS(=O)(=O)c2ccc(C)c([N+](=O)[O-])c2)cc([N+](=O)[O-])c1O	0	0	0	0	-	-	-
CCOc1cc(/C=N/NC(N)=O)cc(Br)c1OCC(=O)Nc1cccc2ccccc12	0	0	0	0	-	-	-
CCOc1ccccc1CN1CCN(C2CCN(c3ccccc3F)CC2)CC1CCO (configuration not stated)	0	75[inhibitor]	0	0	0	0	0
CC(C)C1Cc2c(C#N)c(N)sc(=S)c2CO1 (configuration not stated)	48[inhibitor]	0	0	0	0	0	0
Cc1cccc(NC(=O)CN2C(=O)N/C(=C\c3ccc(-c4cccc(C(=O)O)c4)o3)C2=O)c1	52.0[inhibitor]	70.0[inhibitor]	0	0	0	0	0
COc1ccc(Cl)cc1N(CC(=O)N1CCN(Cc2ccccc2)CC1)S(C)(=O)=O	0	125	0	0	0	0	0
CCOC(=O)c1ccc(NC(=O)Cn2nnc(-c3ccccc3)n2)cc1	134	0	0	0	0	0	0
CN[C@H]1CC[C@@H](c2ccc(Cl)c(Cl)c2)c2ccccc21	176.0!	0	0	0	0	0	0
CN(C)CCNc1oc(COc2ccc(Cl)cc2Cl)nc1C#N	170.0	0	0	55.0	0	0	0
COc1ccccc1NS(=O)(=O)c1cccc(C(=O)NN=C2CCCC2)c1	0	0	0	0	-	-	-
Cc1ccc(C(=O)N/C(=C\C=C\c2ccccc2)C(=O)NCc2ccco2)cc1	0	146	0	0	0	0	0
CC(C)CN(C(=O)COC(=O)C(C)N1C(=O)c2ccccc2C1=O)c1c(N)n(Cc2ccccc2)c(=O)[nH]c1=O (configuration not stated)	-	-	0	-	-	-	-
Fc1ccc(NC(=S)Nc2ccc3nccnc3c2)cc1	0	130	0	0	0	0	0
CCc1ccc(N2C(=O)CC(Cn3nc(C)cc3C)C2=O)cc1 (configuration not stated)	0	0	0	0	-	-	-
C=CCN(c1ccccc1OC)S(=O)(=O)c1cccc(C(=O)OCC(=O)c2c[nH]c3ccccc23)c1	0	138	0	0	0	0	0
SMILES	MEKK2 WT-MEK5	MEKK3 PB1 HTS	VLA-4 inh	MEKK2mut PB1 HTS	MEKK2wt confirm	MEKK2mut confirm	MEKK3 confirm
CCC(=C(c1ccc(OC)cc1)c1ccc(OC)cc1)c1cn(CC(O)CN(CCO)CCO)c2ccccc12 (configuration not stated)	149	0	0	0	0	0	0
CN(C)C(=O)CSc1ccccc1C(=O)OCC(=O)NC1CC1	-	-	0	-	-	-	-
COc1ccc(-c2cn3cccnc3n2)cc1NC(=O)c1cc(OC)c(OC)c(OC)c1	27.0[inhibitor]	20.0[inhibitor]	0	0	0	0	0
N#Cc1ccc(Cn2c(=O)c(C#N)c3n(c2=O)CCC3)cc1	0.0[inhibitor]	0.0[inhibitor]	0	0	0	0	0
O=C(NCC1CC1)c1cc(-c2ccccc2)nn1CC1CC(c2cccnc2)=NO1 (configuration not stated)	0	0	0	0	-	-	-
COc1ccc(C)cc1NC(=O)COC(C)=O	0	74[inhibitor]	0	0	0	0	0
CCOc1ccc(-n2cc(C(=O)Nc3cccc(Cl)c3)c3cc(OC)c(OC)cc3c2=O)cc1	3.0[inhibitor]	2.0[inhibitor]	0	0	0	0	0
CCCCOc1ccc(/C=C/C(=O)N(CC)CC(=O)Nc2ccc3c(c2)OCCO3)cc1OC	-	-	0	-	-	-	-
Cc1occc1-c1nnc(SCC(=O)c2ccc(F)cc2)o1	0	48.0[inhibitor]	0	0	0	0	0
COc1ccc(CCN2CCC(Nc3nc4ccccc4n3Cc3ccc(F)cc3)CC2)cc1	150.0	0	0	38.0	0	0	0
COC(=O)CCC(=O)OC1(C)C(=O)C=C2C=C(C3CC3)N(CCc3ccccn3)C=C2C1=O (configuration not stated)	0	0	0	0	-	-	-
COc1cc(NC(=O)c2ccno2)cc(C(=O)Nc2cccc(C(F)(F)F)c2)c1	0	0	0	0	-	-	-
Fc1ccc(CSc2nnc(-c3ccco3)o2)cc1	0	1.0[inhibitor]	0	0	0	0	0
CC(=O)Nc1ccc(NC(=O)C2CCCCN2S(=O)(=O)c2ccc(C(C)(C)C)cc2)cc1 (configuration not stated)	0	0	0	0	-	-	-
Cc1[nH]c2ccccc2c1C(=O)CN1CCCCC1CCO (configuration not stated)	0	44[inhibitor]	0	0	0	0	0
CN(CCCCCNC(=O)/C=N/O)Cc1ccccc1	0	0	-	0	-	-	-
CC1CC(C)CN(CCCNC(=O)c2ccc3nc(N4CCOCC4)sc3c2)C1 (configuration not stated)	0	0	0	0	-	-	-
COc1ccc(C2CC(c3ccccc3)=NN2C(=O)CN2CCN(Cc3ccccc3)CC2)cc1 (configuration not stated)	0	0	0	0	-	-	-
Cc1cc(N/N=C/c2ccc(N(C)C)cc2)nc(NCc2ccccc2)n1	229	0	0	75	247	89	0
COc1ccc(/C=C/c2cccc[n+]2C)c(O)c1	0	0	0	0	-	-	-
CC1(CCc2ccc3c(c2)OCO3)NC(=O)c2ccccc2N1 (configuration not stated)	0	0	0	0	-	-	-
O=C(CCC1CCCCC1)NCCN1C2=NC[C@@H](Cc3ccccc3)N2C[C@H]1Cc1ccc(O)cc1	149	0	-	0	0	0	0
O=c1c(Cl)c(N2CCN(c3ccc(F)cc3)CC2)cnn1C12CC3CC(CC(C3)C1)C2	0	148	0	0	0	0	0
